# PostGolgi yeast = growth inhibition of a yeast mutant, post-Golgi transport screen | post-Golgi transport phenotypic cell assay | 98,000 compounds, 0.9% hits | inhibition, % at 10 µM | AID 739;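 further: yeast cells grown in 1536-well plates; yeast grown about 18 h at 30C before absorbance read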
# sEH inh = inhibitors of human soluble epoxide hydrolase. P34913. recombinant human sEH enzymatic activity assay. inhibition, % at 2 µM. 91,000 compounds, 0.34% hits. AID 707; in the data active means inhibition above about 80%
# sEH activator = activators of human soluble epoxide hydrolase; activation, % at 2 µM; P34913; purified human sEH enzymatic activity, activator screen; AID 717; 91,000 compounds, 0.04% hits; in the data active means activation above about 37%
# Cav3 T inh = human Cav3.2 channel inhibition, primary screen | O95180 | B-score at 10 µM | Cav3.2-expressing cells, Fluo-4 calcium fluorescence FDSS; stronger effect = lower value | 100,000 compounds, 4% hits;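 active means single-dose well whose peak fluorescence ratio is a statistical outlier from its plate by either plate-standardised score or position-corrected B-score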
# PostGolgi ctrl = yeast control strain growth, post-Golgi counter-screen; efflux-deficient yeast background strain, growth absorbance A615, 16 h; inhibition, % at 10 µM; 98,000 compounds, 5% hits
# An asterisk follows results filed as active; · = not tested or not shown. Hits are enriched below; roughly 7.8% of the tested compounds scored in any of these assays. Unless noted, no stated cut-off is given here; in the data, active means inhibition above about 30%; inactive means the rest.
SMILES,PostGolgi yeast,sEH inh,sEH activator,Cav3 T inh,PostGolgi ctrl
O=c1n(Cc2ccc(Cl)cc2)c2sc3c(c2c2ncnn12)CCCC3,16,20,-19,0.084,93*
CCOC(=O)Cn1c(=NC(=O)CSC(C)=O)sc2ccccc21,1,·,·,-9.4*,5
Cc1ccccc1Cc1c(C)nc2nc(SCC(=O)NCc3ccco3)nn2c1C,-1,18,-18,0.5,10
COc1ccc(-n2c(Cc3cccn3C)nnc2SCC(=O)Nc2cccc(NC(C)=O)c2)cc1,6,·,·,-1.7,-3
CCCCC(c1nnnn1Cc1ccco1)N1CCN(c2nc3ccccc3s2)CC1 (centres undefined),94*,0,0,-4.3,46*
COc1ccc(OC)c(NC(=O)CSc2ncnc3c2cnn3-c2ccccc2Cl)c1,·,2,0,-1.9,·
Cc1ccc(Nc2nc(Nc3ccc(C)cc3)nc(SC3=NCCS3)n2)cc1,-3,-3,4,·,38*
CCCCCOc1ccc(CSc2ncn[nH]2)cc1,·,9,-9,-1.2,·
CN(Cc1nc(-c2ccncc2)no1)S(=O)(=O)c1ccc(Br)cc1,-7,-3,1,-1.3,31*
CCOc1ccccc1-c1nc2c(s1)CCc1onc(-c3ccc(OC)cc3)c1-2,·,·,·,-0.017,·
O=C(CNC(=O)/C(=C\c1ccccc1)NC(=O)c1ccc(Br)cc1)OCc1ccccc1,-3,-1,2,-6.6*,-6
COc1cccc(C(=O)N2CCCC(c3nc(-c4cccs4)no3)C2)c1 (centres undefined),1,4,-5,-2,10
CCOc1cc(-c2cn(S(=O)(=O)c3cccc4nsnc34)nc2N)cc(OCC)c1OCC,8,4,-2,2.2,4
Cc1cc(/C=N/NC(=O)c2cccs2)c(C)n1-c1ccccc1,5,18,-17,-7.9*,18
COc1ccc(-n2c(COc3ccc(Cl)cc3)nnc2SCc2ccc(C#N)cc2)cc1,15,4,-6,-4.3*,21
CCCCC1=CC2=CC(=O)C(C)(OC(=O)CC)C(=O)C2=CN1C1CCCC1 (centres undefined),·,·,·,1.4,·
CCCCOc1ccc(-c2nnn(C(C)C(=O)OCC)n2)cc1 (centres undefined),8,-12,12,-0.93,4
O=C(Nc1cccc2cccnc12)c1ccc2c(c1)OCCO2,4,-12,12,-4.5*,20
CCCn1c(SCC(=O)Nc2ccccc2N2CCCCC2)nc2c1c(=O)n(C)c(=O)n2C,12,-1,1,-4.4*,22
Cc1cc(C)n2nc(-c3sccc3-n3cccc3)cc2n1,-10,3,-4,-0.88,35*
Cc1cc2cc(CNC(=O)NC3CCCCC3)ccc2[nH]1,7,90*,-90,-0.022,0
COc1ccc(C(c2nnnn2CC2CCCO2)N2CCC(C(N)=O)CC2)cc1 (centres undefined),·,-1,3,-1.7,·
CCc1ccccc1NC(=O)C1C(c2ccccc2)C1(Cl)Cl (centres undefined),-14,2,-4,-7.6*,6
Cc1ccc(NC(=O)NC2CCCN2S(=O)(=O)c2ccc(Cl)cc2)cc1 (centres undefined),-8,24,-24,-1.6,33*
CCn1nc(C)c(C(=O)Nc2cc(Oc3ccc(Cl)cc3)cc([N+](=O)[O-])c2)c1C,-12,5,-4,-1.4,8
SMILES,PostGolgi yeast,sEH inh,sEH activator,Cav3 T inh,PostGolgi ctrl
CCCn1c(SCC(=O)Nc2nccs2)nnc1-c1cccnc1,8,3,-4,0.49,3
COc1cccc(C(=O)Nc2nnc(-c3ccc(Cl)cc3)o2)c1,·,·,·,-5.4*,·
CC(C)c1ccc(NC(=O)C(c2ccc3c(c2)OCO3)N2CCCCC2)cc1 (centres undefined),-5,-9,13,-2.5,3
Cc1cc(C(F)(F)F)nn1CC(=O)N(C)C1CCCCC1,·,4,-4,·,·
Cc1ccc(CS(=O)(=O)CCC(=O)N2CCOCC2)cc1,-19,-3,4,0.066,12
CC(C)(C)c1cc(/C=N/NC(=O)Cc2nc3ccccc3[nH]2)cc(C(C)(C)C)c1O,4,-16,14,-7.6*,15
CCSc1nnc(NC(=O)C(C)(C(F)(F)F)C(F)(F)F)s1,16,·,·,-3.2,23
O=C(NCCNC(=O)c1cc(OCC(F)(F)F)ccc1OCC(F)(F)F)Nc1cccc(C(F)(F)F)c1,-6,14,-13,-8*,6
Cc1cc(Cl)c(S(=O)(=O)Nc2ccc3c(c2)OCO3)cc1OCC(N)=O,8,3,0,0.15,14
COc1ccc(CCN2CC(C(=O)NCc3ccco3)CC2=O)cc1OC (centres undefined),-11,-2,1,0.086,33*
Cc1nc2cc(NS(=O)(=O)c3c(C)c(C)cc(C)c3C)ccc2s1,·,4,1,-1.9,·
CCC(=O)N1CCc2cc(S(=O)(=O)N3CCN(c4ccccn4)CC3)ccc21,0,9,-8,1.7,7
C#CCN(C#N)c1nc(NCC)nc(NC(C)C)n1,-8,9,-6,1,2
COc1ccc(/C(C)=C(\C#N)C(=O)OC(C)C)cc1OC,·,-6,10,0.74,·
COc1c(Cl)cc(-c2noc(C)c2C(=O)NCCc2ccc(C)cc2)cc1Cl,2,-2,1,-1.4,37*
CCc1ccc(NC(=O)C2(c3ccccc3)CC2(Cl)Cl)cc1 (centres undefined),-2,9,-8,-2.8,31*
COCCN1C(=O)c2oc3ccccc3c(=O)c2C1c1cccc(O)c1 (centres undefined),6,-11,10,0.47,32*
O=C1/C(=C/c2cccs2)N=C(c2cccs2)N1Nc1ccccc1,-1,9,-13,-1.5,22
c1ccc2c(c1)nnn2-c1ncnc2sc3c(c12)CCCC3,8,-1,1,-2.4,16
O=C1C(Cl)=C(NCCc2ccccc2)C(=O)N1CCc1ccccc1,-12,-1,4,0.67,11
COc1ccc(Cl)cc1N1CC(c2nc3ccccc3[nH]2)CC1=O (centres undefined),8,-8,8,-0.0093,10
C/C(CCc1ccc2c(c1)OCO2)=N\N=C(/N)SC1CC(=O)N(c2ccccc2F)C1=O (centres undefined),3,9,-10,-5.9*,-1
CCN(CC)CCN(C)Cc1ccc(Br)cc1,1,-3,4,-3.5,3
CCNC(=O)/C(=C/c1ccco1)NC(=O)/C=C/c1ccccc1,-4,-14,13,0.0053,-1
C=C(C)COc1ccc(-c2[nH]ncc2-c2ccccc2)c(O)c1,45*,-16,20,-0.83,62*
COc1ccnc(Oc2ccc3ccccc3c2)c1C#N,-6,1,-2,·,7
CC12CC(NC(=O)N1Cc1ccccc1)c1ccccc1O2 (centres undefined),-1,·,·,-5.4*,2
O=S(=O)(NCC(c1cccnc1)N1CCN(c2ccccc2F)CC1)c1cccs1 (centres undefined),62*,-17,15,0.86,35*
CCN(CC)c1ccc2cc(S(=O)(=O)c3ccc(Cl)cc3)c(=O)oc2c1,·,·,·,-4.1*,·

# Bioassay records from PubChem.
